Screening data (PubChem BioAssay)
CYP2C9 inhib – human CYP2C9 inhibition; P11712; CYP2C9 Supersomes, luciferin-H conversion, luminescence; inhibition, % at 5 µM; hit rate 20% among 96,000; AID 777;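 active means blocking of liver enzyme CYP2C9 beyond about 50% at 5 µM, limit read from the data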
CYP2C19 inhib – blocks human cytochrome P450 2C19; P33261; CYP2C19 Supersomes, luciferin-H EGE luminescence, 30 min; inhibition, % at 5 µM; hit rate 21% among 96,000; AID 778;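 active means CYP2C19 inhibition above a set limit at 5 µM in the primary screen, cut at about 50% in these data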;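 further: plate controls were negative control wells for no effect and 2.5 mM tranylcypromine positive control for full effect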
Target sequence (P33261 whole entry, looked up): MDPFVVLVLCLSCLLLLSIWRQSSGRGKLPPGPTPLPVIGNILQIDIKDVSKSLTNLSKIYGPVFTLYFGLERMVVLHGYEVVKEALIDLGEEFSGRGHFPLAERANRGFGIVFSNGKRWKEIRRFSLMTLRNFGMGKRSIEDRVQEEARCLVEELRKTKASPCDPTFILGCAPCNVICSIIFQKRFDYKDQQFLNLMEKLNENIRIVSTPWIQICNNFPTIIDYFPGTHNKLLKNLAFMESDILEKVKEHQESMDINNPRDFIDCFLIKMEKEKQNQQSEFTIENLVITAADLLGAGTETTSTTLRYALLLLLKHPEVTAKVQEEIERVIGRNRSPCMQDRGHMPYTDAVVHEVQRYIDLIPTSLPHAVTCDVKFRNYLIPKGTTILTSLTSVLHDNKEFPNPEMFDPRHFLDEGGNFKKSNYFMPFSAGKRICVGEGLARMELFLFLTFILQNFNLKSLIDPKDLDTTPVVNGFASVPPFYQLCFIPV
CYP2C9 act – activators of human CYP2C9; recombinant CYP2C9, luciferin-H conversion, luminescence; active compounds read high; factor 1 = untreated enzyme, 0 = blocked; hit rate 1.4% among 96,000; activation factor at 5 µM; P11712; AID 1024;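 active means activation factor of 2 or more for CYP2C9 at a 5 µM dose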;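 further: 0 = sulfaphenazole-blocked wells and 1 = vehicle-only wells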
PLK1 inh – inhibitors of human PLK1 kinase; hit rate 0.53% among 97,000; recombinant PLK1 kinase, TR-FRET peptide phosphorylation; inhibition, % at 10 µM;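 active means inhibition of 50% or more in the single-concentration screen; inactive means inhibition below 50%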;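 further: 0% = DMSO max control and 100% = H-89 dihydrochloride min control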
Plk1 PBD FP – blocks phosphopeptide binding to human Plk1 polo box domain. hit rate 0.13% among 97,000. inhibition, %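 (tested at about 20 µM)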. AID 693. Plk1 PBD phosphopeptide binding, fluorescence polarization; in the data active means inhibition above about 34%, passing the limit was not always enough
CYP2C19 activ – activators of human cytochrome P450 2C19. AID 1025. recombinant CYP2C19, luciferin-H EGE luminescence; active compounds read high; 0 = fully inhibited enzyme, 1 = untreated enzyme. activation factor at 5 µM. 96,000 tested, under 10 active. P33261;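 active means activation factor of at least 2 at 5 µM in the primary screen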;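 further: 0 = wells with 2.5 mM tranylcypromine and 1 = vehicle-only wells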
Starred values were filed as active, the others as inactive; · = not tested or not shown. In the library only some 28% were active in any assay of this set; here they are far more common.

SMILES	CYP2C9 inhib	CYP2C19 inhib	CYP2C9 act	PLK1 inh	Plk1 PBD FP	CYP2C19 activ
Cn1nnnc1SCc1ccc(C(=O)Nc2ccc(Br)cc2)cc1	-3	4	1	-8	5	1
O=C(Nc1nccs1)C1(S(=O)(=O)c2ccc(Cl)cc2)CC1	34	38	0.7	-2	-26	0.6
CC(=O)Nc1ccc(S(=O)(=O)NCc2csc(-c3cccnc3)n2)cc1	-3	-4	1	-14	14	1
CC(C)CC(=O)N1CCN(CC2CC=CCC2)CC1 (stereo not given)	·	·	·	-9	2	·
O=C(c1cc2nc(-c3cccs3)cc(C(F)(F)F)n2n1)N1CCCc2ccccc21	10	14	0.9	-10	2	0.9
O=C(Nc1ccc(F)cc1)c1cc(S(=O)(=O)N2CCCCC2)cs1	49	27	0.5	-8	17	0.7
COC(=O)c1sccc1NC(=O)c1csc(C)c1	10	47	0.9	1	-30	0.5
COc1ccc(C(=O)/C=C/Nc2cc(C)on2)cc1	36	58*	0.6	3	13	0.4
c1ccc2c(c1)ncn2Cc1nnc2sc(-c3ccncc3)nn12	49	78*	0.5	-14	-1	0.2
CCN(CC)S(=O)(=O)c1cc(C(=O)Nc2cccnc2)ccc1Cl	3	0	1	-12	-3	1
COc1cccc(CNCc2ccccn2)c1OC	20	74*	0.8	-5	32	0.3
CCN(C#N)c1nc(N(C)C)nc(N(C)C)n1	-53	-8	1.5	5	3	1.1
CC(=NCCCn1ccnc1)c1c(-c2ccccc2)[nH]n(-c2nc3ccccc3s2)c1=O	98*	99*	0	-14	-25	0
Cn1cccc1-c1nc2ccc(NC(=O)c3cccs3)cc2[nH]1	78*	73*	0.2	-3	-7	0.3
Cc1ccccc1Cc1c(C)nc2c(C(=O)NCc3ccc4c(c3)OCO4)cnn2c1C	15	9	0.8	-6	-9	0.9
CCOc1ccccc1C1C(C(=O)OC)=C(N)OC2=C1C(=O)CCC2 (stereo not given)	70*	93*	0.3	·	·	0.1
Cn1c(CO)cnc1SCc1ccc(Cl)cc1	17	84*	0.8	-1	1	0.2
C=CCOc1cccc(C2c3c(oc4ccccc4c3=O)C(=O)N2c2ccccn2)c1 (stereo not given)	38	38	0.6	-9	-2	0.6
c1ccc(CSc2nnc(-c3ccco3)n2Cc2ccco2)cc1	22	78*	0.8	-3	-18	0.2
CC(=O)c1ccc(S(=O)c2ccccc2)cc1 (stereo not given)	-11	43	1.1	-4	24	0.6
Cc1ccc(-n2ncc(C#N)c2/N=C/N(C)C)cc1	-19	19	1.2	-16	10	0.8
CCOC(=O)c1c(NC(=O)CSc2nnc(-c3ccco3)o2)sc(C(C)=O)c1C	70*	14	0.3	-1	6	0.9
COc1ccc(-c2csc(C3=C(O)CN(Cc4ccc(Cl)cc4)C3=N)n2)cc1OC	89*	43	0.1	-8	21	0.6
O=C(O)c1ccc(-n2c(-c3ccc(Br)cc3)n[nH]c2=S)cc1	-15	2	1.2	-12	-15	1
CCCCc1nc(SCC(=O)Nc2cc(C)on2)n[nH]1	61*	53*	0.4	0	8	0.5
SMILES	CYP2C9 inhib	CYP2C19 inhib	CYP2C9 act	PLK1 inh	Plk1 PBD FP	CYP2C19 activ
CCOC(=O)c1c(C)c(-c2ccccc2)n(CC(=O)NCCC(C)C)c1C	46	18	0.5	-16	-9	0.8
CC(C)c1nnc(NC(=O)CSc2ccccc2)s1	62*	63*	0.4	-3	1	0.4
Cc1cccc(-n2cccc2)c1C#N	-3	15	1	-3	2	0.9
O=C(O)CC(=O)Nc1ccccc1C(=O)O	-22	-3	1.2	0	-5	1
c1ccc2sc(-c3ccc4c(c3)OCO4)nc2c1	2	9	1	-10	3	0.9
O=S(=O)(NCCSc1ccccc1)c1ccc2c(c1)OCCO2	2	87*	1	0	22	0.1
O=C(Nc1ccc(Oc2ccc(Cl)cc2)cc1)c1ncn[nH]1	3	54*	1	·	·	0.5
Cc1ccc([N+](=O)[O-])cc1N/C=C1\CCc2ccccc2C1=O	0	-9	1	-9	-10	1.1
CCOC(=O)c1ccc(NC(=O)NS(=O)(=O)c2ccc(C)cc2)cc1	12	12	0.9	-6	1	0.9
CCC(=O)Nc1ccc2oc(-c3cccc(C)c3)nc2c1	-23	83*	1.2	-9	-2	0.2
Fc1cccc(NCc2cn3ccccc3n2)c1	32	78*	0.7	1	-7	0.2
COc1ccc(CC(=O)Nc2ccc(OC)c(NC(=O)c3ccco3)c2)cc1	17	11	0.8	-13	9	0.9
CCOC(=O)C1=C(C)NC2=C(C(=O)CCC2)C1c1cccnc1 (stereo not given)	32	35	0.7	-11	2	0.7
Cc1ccc(-n2c(-c3c(-c4ccccc4)noc3C)n[nH]c2=S)cc1	68*	62*	0.3	7	16	0.4
CCOc1cc(-c2nc(-c3ccccc3)c(-c3cc([N+](=O)[O-])ccc3C)[nH]2)ccc1O	57*	14	0.4	-2	22	0.9
CCN(CC)S(=O)(=O)c1cccc(C(=O)N[C@H](C(=O)OCC(=O)Nc2ccccc2)C(C)C)c1	99*	93*	0	-44	4	0.1
CCOC(=O)CNC(=O)Cn1cnc2ccc(S(=O)(=O)N3CCC(C)CC3)cc2c1=O	23	-9	0.8	11	-24	1.1
Cc1cc(C)c2nc(N3CCCN(C(=O)c4ccco4)CC3)c(C#N)cc2c1	87*	73*	0.1	-12	10	0.3
Cc1ccc(S(=O)(=O)c2c(C)nn(C(C)(C)C)c2OC(=O)C(C)(C)C)cc1	33	0	0.7	-7	-15	1
CCOC(=O)c1c(C)[nH]c(C)c1C(=O)COc1ccc(NC(=O)c2ccco2)cc1	93*	88*	0.1	-4	-2	0.1
COC(=O)C1=C(C)N(c2cccc(C)c2)C(=O)/C1=C\c1cccs1	50*	48	0.5	-7	-6	0.5
Cc1ccc(S(=O)(=O)NCCCOC(=O)Nc2ccncc2)cc1	100*	92*	0	-1	10	0.1
CCn1c(SCC(=O)NCc2ccco2)nnc1-c1cccs1	36	34	0.6	-9	-9	0.7
CCOC(=O)N1CCC(Nc2c(NCCCN(CC)Cc3ccccc3)c(=O)c2=O)CC1	-8	1	1.1	0	-8	1
O=C1C2C3C=CC(C3)C2C(=O)N1c1ccc2ccccc2n1 (stereo not given)	·	·	·	-14	3	·
